In the supplement of paper PMC4022240:
± gives the standard deviation.

Key:
Test in all cases: peptide microarray binding signal (635 nm), min-max normalized on array (fraction of array maximum); higher = stronger binding
Settings in all cases: peptide region: H3 11-23
[1] = target: T1, HaloTag-ATRX ADD domain (163-292)
T1 chain: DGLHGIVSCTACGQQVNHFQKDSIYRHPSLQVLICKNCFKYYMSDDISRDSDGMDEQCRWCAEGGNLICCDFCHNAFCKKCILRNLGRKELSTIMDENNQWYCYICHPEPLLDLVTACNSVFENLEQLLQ
Outline: (§1)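 Two probe formats were used for 1 h at 4°C: biotin-labelled HaloTag reader fusions (10 nM to 1 μM) with streptavidin-Alexa Fluor 647, and rabbit histone antibodies (1:10,000 to 1:2,000) with anti-rabbit Alexa 647. Both were applied to nitrocellulose arrays of histone 13-mer peptide–cellulose conjugates printed in triplicate with a Cy3 tracer and blocked overnight at 4°C. Signal was read at 635 nm and misprints at 532 nm on an Axon GenePix 4000B. Binding signal is expressed as the triplicate-spot mean intensity, min-max scaled for each library.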

[2] = target: HaloTag-ING2 PHD (mouse Ing2 200-280)
Outline: as §1

[3] = target: anti-H3K4me3 antibody ab8580
Outline: as §1

[4] = target: anti-H3K9me3 antibody ab8898
Outline: as §1

[5] = peptide modifications: H3R17cit H3K18me1, binder concentration: 1:2,000 dilution
[6] = peptide modifications: H3R17cit H3K18me1, binder concentration: 1:10,000 dilution
[7] = peptide modifications: H3R17cit, binder concentration: 1:2,000 dilution
[8] = peptide modifications: H3R17cit, binder concentration: 1:10,000 dilution
[9] = peptide modifications: H3R17cit H3K18me2, binder concentration: 1:2,000 dilution
[10] = peptide modifications: H3R17cit H3K18me2, binder concentration: 1:10,000 dilution
[11] = peptide modifications: H3R17me1 H3K18me3, binder concentration: 1:2,000 dilution
[12] = peptide modifications: H3R17me1 H3K18me3, binder concentration: 1:10,000 dilution
[13] = peptide modifications: H3R17me1 H3K18me1, binder concentration: 1:2,000 dilution
[14] = peptide modifications: H3R17me1 H3K18me1, binder concentration: 1:10,000 dilution
[15] = peptide modifications: H3R17me1 H3K18ac, binder concentration: 1:2,000 dilution
[16] = peptide modifications: H3R17me1 H3K18ac, binder concentration: 1:10,000 dilution
[17] = peptide modifications: H3R17me2a H3K18ac, binder concentration: 1:2,000 dilution
[18] = peptide modifications: H3R17me2a H3K18ac, binder concentration: 1:10,000 dilution
[19] = peptide modifications: H3R17me1 H3K18me2, binder concentration: 1:2,000 dilution
[20] = peptide modifications: H3R17me1 H3K18me2, binder concentration: 1:10,000 dilution
[21] = peptide modifications: H3R17me1, binder concentration: 1:2,000 dilution
[22] = peptide modifications: H3R17me1, binder concentration: 1:10,000 dilution
[23] = peptide modifications: H3R17cit H3K18me3, binder concentration: 1:2,000 dilution
[24] = peptide modifications: H3R17cit H3K18me3, binder concentration: 1:10,000 dilution

Binder: TGGKAPRKQLATK [H3 11-23 T G G K A P Rcit Kme Q L A T K]
- peptide microarray binding signal ([1]; peptide modifications: H3R17cit H3K18me1, binder concentration: 50 nM): 0.00524 ± 6.5e-05
- peptide microarray binding signal ([1]; peptide modifications: H3R17cit H3K18me1, binder concentration: 500 nM): 0.009239 ± 4.5e-05
- peptide microarray binding signal ([2]; peptide modifications: H3R17cit H3K18me1, binder concentration: 10 nM): 0.00382 ± 0.00016
- peptide microarray binding signal ([2]; peptide modifications: H3R17cit H3K18me1, binder concentration: 100 nM): 0.014 ± 0.0031
- peptide microarray binding signal [3, 5]: 0.00383 ± 0.00052
- peptide microarray binding signal [3, 6]: 0.0028 ± 0.00018
- peptide microarray binding signal [4, 5]: 0.000846 ± 5.8e-05
- peptide microarray binding signal [4, 6]: 0.000807

Binder: TGGKAPRKQLATK [H3 11-23 T G G K A P Rcit K Q L A T K]
- peptide microarray binding signal ([1]; peptide modifications: H3R17cit, binder concentration: 50 nM): 0.00364 ± 6.7e-05
- peptide microarray binding signal ([1]; peptide modifications: H3R17cit, binder concentration: 500 nM): 0.0192 ± 0.00046
- peptide microarray binding signal ([2]; peptide modifications: H3R17cit, binder concentration: 10 nM): 0.00794 ± 0.00039
- peptide microarray binding signal ([2]; peptide modifications: H3R17cit, binder concentration: 100 nM): 0.0168 ± 0.0043
- peptide microarray binding signal [3, 7]: 0.000302 ± 4.1e-05
- peptide microarray binding signal [3, 8]: 0.00148 ± 0.00015
- peptide microarray binding signal [4, 7]: 0.00122 ± 4.2e-05
- peptide microarray binding signal [4, 8]: 0.0015 ± 6.7e-05

Binder: TGGKAPRKQLATK [H3 11-23 T G G K A P Rcit Kme2 Q L A T K]
- peptide microarray binding signal ([1]; peptide modifications: H3R17cit H3K18me2, binder concentration: 50 nM): 0.00542 ± 6.7e-05
- peptide microarray binding signal ([1]; peptide modifications: H3R17cit H3K18me2, binder concentration: 500 nM): 0.0117 ± 0.00022
- peptide microarray binding signal ([2]; peptide modifications: H3R17cit H3K18me2, binder concentration: 10 nM): 0.00806 ± 0.00083
- peptide microarray binding signal ([2]; peptide modifications: H3R17cit H3K18me2, binder concentration: 100 nM): 0.0217 ± 0.0032
- peptide microarray binding signal [3, 9]: 0.0091 ± 0.0018
- peptide microarray binding signal [3, 10]: 0.00548 ± 0.00043
- peptide microarray binding signal [4, 9]: 0.000921 ± 7.2e-05
- peptide microarray binding signal [4, 10]: 0.000865 ± 2.4e-05

Binder: TGGKAPRKQLATK [H3 11-23 T G G K A P Rme Kme3 Q L A T K]
- peptide microarray binding signal ([1]; peptide modifications: H3R17me1 H3K18me3, binder concentration: 50 nM): 0.0105 ± 0.00069
- peptide microarray binding signal ([1]; peptide modifications: H3R17me1 H3K18me3, binder concentration: 500 nM): 0.0187 ± 0.002
- peptide microarray binding signal ([2]; peptide modifications: H3R17me1 H3K18me3, binder concentration: 10 nM): 0.00901 ± 0.00033
- peptide microarray binding signal ([2]; peptide modifications: H3R17me1 H3K18me3, binder concentration: 100 nM): 0.014 ± 0.0016
- peptide microarray binding signal [3, 11]: 0.468 ± 0.19
- peptide microarray binding signal [3, 12]: 0.29 ± 0.07
- peptide microarray binding signal [4, 11]: 0.0548 ± 0.023
- peptide microarray binding signal [4, 12]: 0.0168 ± 0.0037

Binder: TGGKAPRKQLATK [H3 11-23 T G G K A P Rme Kme Q L A T K]
- peptide microarray binding signal ([1]; peptide modifications: H3R17me1 H3K18me1, binder concentration: 50 nM): 0.009 ± 0.00036
- peptide microarray binding signal ([1]; peptide modifications: H3R17me1 H3K18me1, binder concentration: 500 nM): 0.018 ± 0.0028
- peptide microarray binding signal ([2]; peptide modifications: H3R17me1 H3K18me1, binder concentration: 10 nM): 0.0114 ± 0.001
- peptide microarray binding signal ([2]; peptide modifications: H3R17me1 H3K18me1, binder concentration: 100 nM): 0.0208 ± 0.0062
- peptide microarray binding signal [3, 13]: 0.00808 ± 0.0017
- peptide microarray binding signal [3, 14]: 0.00622 ± 0.0014
- peptide microarray binding signal [4, 13]: 0.0021 ± 0.00037
- peptide microarray binding signal [4, 14]: 0.00161 ± 4.1e-05

Binder: TGGKAPRKQLATK [H3 11-23 T G G K A P Rme Kac Q L A T K]
- peptide microarray binding signal ([1]; peptide modifications: H3R17me1 H3K18ac, binder concentration: 50 nM): 0.00715 ± 0.00026
- peptide microarray binding signal ([1]; peptide modifications: H3R17me1 H3K18ac, binder concentration: 500 nM): 0.0141 ± 0.00063
- peptide microarray binding signal ([2]; peptide modifications: H3R17me1 H3K18ac, binder concentration: 10 nM): 0.00931 ± 0.0014
- peptide microarray binding signal ([2]; peptide modifications: H3R17me1 H3K18ac, binder concentration: 100 nM): 0.0197 ± 0.0049
- peptide microarray binding signal [3, 15]: 0.00513 ± 0.00068
- peptide microarray binding signal [3, 16]: 0.0149 ± 0.004
- peptide microarray binding signal [4, 15]: 0.001208 ± 9.1e-06
- peptide microarray binding signal [4, 16]: 0.00121 ± 3.2e-05

Binder: TGGKAPRKQLATK [H3 11-23 T G G K A P Rme2a Kac Q L A T K]
- peptide microarray binding signal ([1]; peptide modifications: H3R17me2a H3K18ac, binder concentration: 50 nM): 0.00671 ± 0.00026
- peptide microarray binding signal ([1]; peptide modifications: H3R17me2a H3K18ac, binder concentration: 500 nM): 0.0144 ± 0.001
- peptide microarray binding signal ([2]; peptide modifications: H3R17me2a H3K18ac, binder concentration: 10 nM): 0.00967 ± 0.00055
- peptide microarray binding signal ([2]; peptide modifications: H3R17me2a H3K18ac, binder concentration: 100 nM): 0.0188 ± 0.0034
- peptide microarray binding signal [3, 17]: 0.00549 ± 0.00049
- peptide microarray binding signal [3, 18]: 0.0302 ± 0.033
- peptide microarray binding signal [4, 17]: 0.00273 ± 0.00027
- peptide microarray binding signal [4, 18]: 0.00427 ± 0.0013

Binder: TGGKAPRKQLATK [H3 11-23 T G G K A P Rme Kme2 Q L A T K]
- peptide microarray binding signal ([1]; peptide modifications: H3R17me1 H3K18me2, binder concentration: 50 nM): 0.00837 ± 0.00068
- peptide microarray binding signal ([1]; peptide modifications: H3R17me1 H3K18me2, binder concentration: 500 nM): 0.0122 ± 0.0013
- peptide microarray binding signal ([2]; peptide modifications: H3R17me1 H3K18me2, binder concentration: 10 nM): 0.0167 ± 0.002
- peptide microarray binding signal ([2]; peptide modifications: H3R17me1 H3K18me2, binder concentration: 100 nM): 0.0345 ± 0.0088
- peptide microarray binding signal [3, 19]: 0.0126 ± 0.0083
- peptide microarray binding signal [3, 20]: 0.0135 ± 0.01
- peptide microarray binding signal [4, 19]: 0.00181 ± 0.00018
- peptide microarray binding signal [4, 20]: 0.001557 ± 1.5e-05

Binder: TGGKAPRKQLATK [H3 11-23 T G G K A P Rme K Q L A T K]
- peptide microarray binding signal ([1]; peptide modifications: H3R17me1, binder concentration: 50 nM): 0.0101 ± 0.00079
- peptide microarray binding signal ([1]; peptide modifications: H3R17me1, binder concentration: 500 nM): 0.0274 ± 0.0035
- peptide microarray binding signal ([2]; peptide modifications: H3R17me1, binder concentration: 10 nM): 0.00877 ± 0.0015
- peptide microarray binding signal ([2]; peptide modifications: H3R17me1, binder concentration: 100 nM): 0.0348 ± 0.0049
- peptide microarray binding signal [3, 21]: 0.00176 ± 7.5e-05
- peptide microarray binding signal [3, 22]: 0.00103 ± 2.1e-05
- peptide microarray binding signal [4, 21]: 0.00326 ± 7.1e-05
- peptide microarray binding signal [4, 22]: 0.00265 ± 0.00014

Binder: TGGKAPRKQLATK [H3 11-23 T G G K A P Rcit Kme3 Q L A T K]
- peptide microarray binding signal ([1]; peptide modifications: H3R17cit H3K18me3, binder concentration: 50 nM): 0.00592 ± 0.00019
- peptide microarray binding signal ([1]; peptide modifications: H3R17cit H3K18me3, binder concentration: 500 nM): 0.012 ± 0.00018
- peptide microarray binding signal ([2]; peptide modifications: H3R17cit H3K18me3, binder concentration: 10 nM): 0.0112 ± 0.0014
- peptide microarray binding signal ([2]; peptide modifications: H3R17cit H3K18me3, binder concentration: 100 nM): 0.0317 ± 0.0063
- peptide microarray binding signal [3, 23]: 0.728 ± 0.052
- peptide microarray binding signal [3, 24]: 0.45 ± 0.036
- peptide microarray binding signal [4, 23]: 0.0249 ± 0.0032
- peptide microarray binding signal [4, 24]: 0.0125 ± 0.0016
